# Assay results: paper PMC5540273 (PLoS ONE, 2017)
# Columns and labels:
# Conditions in all cases: concentration: 1 μM, replicates: in singlicate; n = 1
# [1] = tested on: EPHA1
# [2] = tested on: EPHA2
# [3] = tested on: EPHA3
# [4] = tested on: EPHA4
# [5] = tested on: EPHA5
# [6] = tested on: EPHA6
# [7] = tested on: EPHA7
# [8] = tested on: EPHA8
# [9] = tested on: EPHB1
# [10] = tested on: EPHB2
# [11] = tested on: EPHB3
# [12] = tested on: EPHB4
# [13] = tested on: EPHB6
# [14] = tested on: ERBB2
# [15] = tested on: ERBB3
# [16] = tested on: ERBB4
# [17] = tested on: T1, ERK1
# T1 construct: gene MAPK3
# [18] = tested on: T2, ERK2
# T2 construct: gene MAPK1
# [19] = tested on: T3, ERK3
# T3 construct: gene MAPK6
# [20] = tested on: T4, ERK4
# T4 construct: gene MAPK4
# 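Further: KINOMEscan kinase panel screen.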
Compound,%Inh [1],%Inh [2],%Inh [3],%Inh [4],%Inh [5],%Inh [6],%Inh [7],%Inh [8],%Inh [9],%Inh [10],%Inh [11],%Inh [12],%Inh [13],%Inh [14],%Inh [15],%Inh [16],%Inh [17],%Inh [18],%Inh [19],%Inh [20]
Cl.NS(=O)(=O)c1cccc(Nc2cc(-c3ccc(F)cc3)n[nH]2)c1 [GW824645],0%,0%,0%,0%,0%,0%,0%,21%,0%,0%,0%,0%,0%,4%,17%,0%,0%,0%,0%,0%
COc1cc2ncn(-c3cc(OCc4ccncc4Br)c(C(N)=O)s3)c2cc1OC [GW854278],25%,10%,21%,0%,0%,0%,0%,5%,0%,9%,0%,18%,3%,11%,37%,0%,0%,0%,0%,4%
O=C(Nc1n[nH]c2nc(-c3ccccc3)c(Br)cc12)C1CC1 [SB-708998],23%,27%,0%,11%,3%,9%,0%,15%,23%,9%,5%,13%,23%,11%,3%,0%,5%,0%,2%,0%
Nc1ncnc2c1ncn2-c1cccc(F)c1 [SKF-97560],11%,9%,0%,4%,0%,0%,10%,10%,17%,4%,0%,0%,25%,1%,20%,0%,9%,0%,13%,2%
COc1cc2ncn(-c3cc(OCc4ccc(S(C)(=O)=O)cc4)c(C(N)=O)s3)c2cc1OC [GW869979],0%,0%,7%,0%,0%,0%,22%,17%,9%,9%,0%,0%,38%,0%,11%,0%,10%,2%,6%,0%
COC(=O)c1c(-c2ccccc2)c2cc(C)ccc2c(=O)n1Cc1ccccc1,0%,0%,14%,61%,0%,75%,0%,0%,0%,2%,45%,1%,0%,5%,0%,0%,0%,9%,0%,0%
CCCNC(=O)Nc1ccc(Oc2ncnc3ccn(C)c23)cc1,0%,0%,0%,3%,12%,8%,0%,0%,1%,20%,0%,0%,5%,33%,1%,4%,0%,0%,2%,0%
CCS(=O)c1ccc(-c2coc3ccc(-c4nnc(C)o4)cc23)cc1 (centres unmarked),5%,13%,4%,0%,4%,12%,0%,0%,0%,0%,0%,9%,3%,8%,3%,9%,0%,13%,0%,0%
CN(C)c1cc(-c2ccc3c(N)n[nH]c3c2)nc(N)n1 [GSK2219329],15%,0%,4%,8%,0%,0%,0%,3%,14%,0%,9%,13%,3%,25%,0%,30%,15%,0%,11%,0%
Cc1cccc(-c2nc(Nc3ccc4c(cnn4C)c3)c3ccccc3n2)n1 [GW876731],6%,0%,0%,0%,1%,0%,0%,0%,3%,6%,0%,0%,13%,0%,0%,8%,0%,0%,0%,0%
CCc1nc(-c2cccc(C)c2)c(-c2ccncc2)s1,0%,17%,4%,6%,2%,0%,0%,0%,8%,2%,7%,14%,0%,48%,0%,5%,0%,12%,0%,12%
COC(=O)c1c(-c2ccccc2)c2cc(Br)ccc2c(=O)n1Cc1ccc(S(C)(=O)=O)cc1,0%,22%,0%,33%,16%,45%,24%,23%,14%,21%,30%,18%,34%,55%,6%,13%,1%,38%,4%,3%
CCn1c(-c2nonc2N)nc2ccccc21 [SB-693162/GW549034],0%,0%,10%,0%,0%,0%,0%,0%,0%,0%,0%,0%,45%,0%,4%,0%,0%,10%,0%,0%
COc1cc(OC)cc(-c2cc3cnc(N)nc3nc2NC(=O)NC(C)(C)C)c1,28%,0%,0%,0%,0%,0%,0%,0%,0%,0%,0%,0%,24%,4%,0%,4%,0%,0%,0%,4%
COc1cccc(C2=C(Nc3cccc(C(=O)O)c3)C(=O)NC2=O)c1 [SB-390770],9%,23%,0%,10%,0%,11%,0%,0%,8%,9%,8%,7%,21%,6%,16%,0%,0%,0%,2%,0%
Fc1cccc(CSc2nnc(-c3ccc4c(c3)CCO4)o2)c1,0%,0%,13%,0%,7%,0%,10%,11%,9%,23%,0%,0%,14%,59%,8%,0%,5%,30%,21%,0%

Compound,%Inh [1],%Inh [2],%Inh [3],%Inh [4],%Inh [5],%Inh [6],%Inh [7],%Inh [8],%Inh [9],%Inh [10],%Inh [11],%Inh [12],%Inh [13],%Inh [14],%Inh [15],%Inh [16],%Inh [17],%Inh [18],%Inh [19],%Inh [20]
CCC(=O)c1c(-c2ccccc2)c2cc(Cl)ccc2c(=O)n1Cc1cc(C(=O)NC2CC2)n(C)n1,4%,3%,8%,26%,0%,38%,11%,4%,7%,4%,20%,23%,25%,9%,4%,0%,0%,10%,0%,5%
COC(=O)c1c(-c2ccccc2)c2cc(Br)ccc2c(=O)n1Cc1ccc(NC(=O)CCC(=O)O)cc1,24%,0%,4%,12%,7%,31%,5%,12%,5%,7%,19%,13%,14%,57%,0%,0%,0%,29%,3%,3%
Cl.c1ccc(Cn2cnc3cc(Nc4ncnc5ccccc45)ccc32)cc1 [GW272142],4%,0%,0%,12%,0%,10%,0%,10%,0%,0%,12%,13%,80%,38%,0%,33%,0%,0%,19%,0%
Cc1cccc(-c2cc(-c3c[nH]nc3-c3ccccn3)ccn2)c1 [GW679395],38%,7%,0%,22%,0%,13%,0%,13%,33%,17%,25%,22%,74%,19%,0%,36%,0%,0%,0%,19%
COc1cccc(C2=C(N(C)c3ccccc3)C(=O)NC2=O)c1 [SB-334865],0%,4%,0%,16%,0%,0%,5%,7%,18%,14%,3%,0%,11%,41%,0%,0%,7%,0%,0%,46%
Nc1nc(-c2ccccc2F)c(-c2ccnc3ccccc23)s1 [GW560459],0%,0%,0%,0%,0%,0%,0%,0%,34%,0%,0%,1%,0%,71%,0%,36%,10%,0%,0%,0%
Nc1n[nH]c2nnc(-c3ccccc3)c(-c3ccccc3)c12 [GW554060],15%,6%,0%,12%,0%,28%,0%,10%,9%,0%,43%,8%,17%,27%,16%,32%,0%,0%,3%,0%
O=C1NC(=O)C(c2ccccc2)=C1Nc1cccc(O)c1 [SB-390534],24%,0%,8%,0%,0%,10%,16%,0%,0%,0%,0%,0%,0%,0%,0%,3%,0%,0%,0%,0%
Cc1ccc(-c2ccc3c(ccc4sc5c(c43)NC[C@@H](C)N=C5N(C)C)n2)cn1,0%,0%,0%,0%,0%,0%,0%,0%,0%,0%,0%,0%,15%,8%,0%,3%,0%,0%,1%,14%
Nc1ncnc2c1ncn2-c1ccc(Cl)cc1 [AH2635],0%,12%,0%,0%,0%,0%,0%,3%,9%,0%,3%,7%,10%,53%,1%,50%,0%,0%,18%,0%
COc1cc(Nc2ccnc3ccc(C(F)(F)F)cc23)cc(OC)c1OC [GW577382],61%,35%,27%,14%,2%,0%,10%,75%,10%,26%,14%,20%,49%,16%,30%,23%,0%,5%,0%,1%
COc1ccc(-c2cc3c(C)nc(N)nc3n([C@H]3CC[C@H](OCCO)CC3)c2=O)cn1,13%,0%,0%,12%,11%,11%,0%,0%,0%,0%,16%,5%,4%,13%,0%,0%,0%,14%,0%,16%
OCCCNc1nccc(-c2c(-c3cccc(C(F)(F)F)c3)nn3cc(C(F)(F)F)ccc23)n1 [GW630813],5%,0%,5%,0%,0%,0%,0%,0%,0%,0%,0%,10%,0%,19%,12%,40%,0%,0%,0%,0%
COc1ccc(Nc2nccc(N3CCC(NS(=O)(=O)c4ccc(NC(C)=O)cc4)C3)n2)cc1 (centres unmarked) [GSK1379729],23%,21%,0%,36%,7%,31%,17%,7%,19%,1%,35%,25%,28%,20%,18%,0%,20%,10%,6%,0%
Cc1ccccc1COc1cc(-n2cnc3cc(Cl)ccc32)sc1C(N)=O [GW813349],9%,6%,0%,0%,0%,0%,0%,0%,14%,19%,0%,10%,17%,14%,54%,0%,1%,0%,0%,0%
